Screens from PubChem BioAssay.
TRPM1 prom inh: inhibitors of MITF-dependent TRPM1 promoter reporter, primary screen, cell-based, SK-MEL-5, single point, luciferase | SK-MEL-5 TRPM1 promoter luciferase, 24 h | inhibition, % at 12.5 µM | hit rate 0.83% among 330,000;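 active means mean inhibition across replicates of 60% or more, whatever share of single replicates reaches that level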
LMP1 NFkB inh: EBV LMP1-driven NF-kappaB luciferase reporter inhibitors, primary screen, cell-based, luminescence, single point; AID 504558, 2011; inhibition, % at 12.5 µM; LMP1-induced NF-kappaB luciferase reporter cells; hit rate 0.69% among 350,000; in the data active means inhibition above about 41%
PAX8 inh HTS: inhibitors of PAX8-driven TPO luciferase reporter, primary screen, RMG-I cells, single concentration; SteadyGlo, 24 h; inhibition, % at 12.6 µM; hit rate 1.2% among 360,000;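 active means mean replicate inhibition at least 60% with every replicate also reaching 60%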;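 further: luciferase light reporting Pax8 driven TPO promoter activity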
Shn3 inh set2: reduction of Shn3 3'UTR firefly luciferase signal, primary screen, Schnurri-3 inhibitor project, cell-based, Clone20 osteoblasts, set 2; Clone20 osteoblast Shn3 3'UTR firefly luciferase, 24 h; inhibition, % at 12.5 µM; hit rate 0.52% among 360,000;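 active means mean inhibition of at least 75% with every replicate also reaching 75%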
LGR2 antag: inhibitors of bursicon-induced LGR2 CRE-luciferase signal, primary screen, cell-based, HEK293, CRE-luciferase reporter, bursicon stimulation; Drosophila bursicon receptor LGR2 (rickets); bursicon-stimulated, 4 h; inhibition, % at 9.99 µM; hit rate 0.35% among 380,000; AID 720647, 2013;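 active means drop in luminescence signal, shown as inhibition above about 50% in the replicate tests, limit read from the data, passing the limit was not always enough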;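 further: agonist challenge used bursicon conditioned medium at about half maximal strength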
EWS-Fli block: EWS/Fli-driven NR0B1 reporter inhibitors, primary screen, A673 cells, NR0B1 luciferase, luminescence, MLPCN library; viability-normalised; inhibition, % at 12.6 µM; hit rate 0.67% among 350,000; AID 651661, 2012;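 active means mean inhibition of at least 50% after viability correction, with every replicate also passing that limit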;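 further: firefly luciferase signal divided by Alamar Blue viability fluorescence both relative to DMSO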
Large screens that a line does not name were inactive. Most compounds without a hit are left out; they make up all but 2.2% or so of the library.

COC(=O)C1=C(C)N(Cc2ccccc2C(F)(F)F)C(=NCc2ccc(C(F)(F)F)cc2)NC1c1ccc(C(F)(F)F)cc1 (configuration not stated)	none (no result: TRPM1 prom inh, LMP1 NFkB inh, Shn3 inh set2)
C=CC[C@H](CC(=O)N(CCO)Cc1ccccc1)C(=O)N[C@H](COC(=O)[C@@H](CC=C)Cc1ccc(F)cc1)Cc1ccccc1	PAX8 inh HTS 80.0
Cc1noc(C)c1S(=O)(=O)N(C)C[C@@H]1Oc2ccc(NC(=O)CCN3CCOCC3)cc2CC(=O)N([C@@H](C)CO)C[C@H]1C	none (no result: TRPM1 prom inh, LMP1 NFkB inh, Shn3 inh set2, EWS-Fli block)
O=C(O)c1cccc(NC(=S)N/N=C/c2cccc(O)c2)c1	LGR2 antag 63.1
Cc1ccc(NC2=C(NC(=O)c3ccccc3)C(=O)c3ccccc3C2=O)cc1Cl	TRPM1 prom inh 67
CN1C/C(=C/c2cccnc2)C(=O)/C(=C/c2cccnc2)C1	TRPM1 prom inh 100 (no result: EWS-Fli block)
COc1ccc(C(C)NC(=O)c2ccc([N+](=O)[O-])cc2)cc1OC (configuration not stated)	none
CN(C)CCCN(C(=O)c1ccc(S(=O)(=O)N2CCc3ccccc3C2)cc1)c1nc2ccc(F)cc2s1	TRPM1 prom inh 73, EWS-Fli block 58
COc1ccc(C(=O)NNC(=O)Cc2nc3ccccc3n2C)cc1	PAX8 inh HTS 67.7
CO[C@H]1CN(C)C(=O)c2ccc(NC(=O)c3ccc(F)cc3)cc2OC[C@H](C)N(C(C)=O)C[C@H]1C	none (no result: TRPM1 prom inh, LMP1 NFkB inh, Shn3 inh set2)
Cc1ccccc1/C=N/NC(=O)Cn1nnc(N)n1	PAX8 inh HTS 65
CC1=C(C(=O)Nc2ccccc2F)C(c2ccsc2)C2=C(CC(C)(C)CC2=O)N1 (configuration not stated)	none
Cc1cccc2sc(N(CCCN(C)C)C(=O)c3ccc(S(=O)(=O)N4CCc5ccccc5C4)cc3)nc12	none (no result: EWS-Fli block)
COc1ccc(NC(=O)N(C)C[C@@H]2OCCCC[C@H](C)Oc3ccc(NC(=O)Nc4ccc(F)cc4)cc3C(=O)N([C@@H](C)CO)C[C@@H]2C)cc1	none (no result: TRPM1 prom inh, LMP1 NFkB inh, Shn3 inh set2)
C[C@@H]1CN([C@H](C)CO)C(=O)c2cc(-c3ccncc3)cnc2O[C@H]1CN(C)C(=O)C1CCC1	none (no result: TRPM1 prom inh, LMP1 NFkB inh, PAX8 inh HTS, Shn3 inh set2)
Cc1cc(C)c(OCCn2ccnc2)c(C)c1	LMP1 NFkB inh 72.8 (no result: LGR2 antag)
COc1ccc(NC(=O)N(C)C[C@@H]2Oc3cc(C#CCC(C)C)ccc3S(=O)(=O)N([C@@H](C)CO)C[C@@H]2C)cc1	PAX8 inh HTS 65.1 (no result: TRPM1 prom inh, LMP1 NFkB inh, Shn3 inh set2)
Cc1cc(C)n(-c2ccc3cccc(NS(C)(=O)=O)c3n2)n1	TRPM1 prom inh 62.1, Shn3 inh set2 90.1 (no result: PAX8 inh HTS, LGR2 antag, EWS-Fli block)
CO[C@@H]1CN(C)C(=O)c2cc(NC(=O)c3ccccc3F)ccc2OC[C@@H](C)N(CC2CC2)C[C@@H]1C	PAX8 inh HTS 79 (no result: TRPM1 prom inh, LMP1 NFkB inh, Shn3 inh set2)
CCCC#Cc1ccc([C@@H]2[C@@H](CO)N3C(=O)CN(C(=O)c4cccnc4)C[C@H]23)cc1	none (no result: TRPM1 prom inh, LMP1 NFkB inh, PAX8 inh HTS, Shn3 inh set2)
O=C(c1ccc(CS(=O)Cc2ccccc2Cl)o1)N1CCN(c2cccc(Cl)c2)CC1 (configuration not stated)	LMP1 NFkB inh 70
CCc1nnc(NC(=O)c2ccc(S(=O)(=O)N3CCc4ccccc4C3)cc2)s1	none
C/C=C/COC(=O)c1[nH]c2c(c1C)C(=O)CC(c1ccco1)C2 (configuration not stated)	none (no result: TRPM1 prom inh)
C[C@H](CO)N1C[C@H](C)[C@H](CN(C)Cc2ccc(C(F)(F)F)cc2)Oc2ccc(NS(=O)(=O)c3ccc(Cl)cc3)cc2CC1=O	EWS-Fli block 59 (no result: TRPM1 prom inh, LMP1 NFkB inh, Shn3 inh set2)
COc1ccc2cc3c(N)nn(C(=O)c4ccccc4Cl)c3nc2c1	LMP1 NFkB inh 80
CCN(CC(=O)Nc1ccc(OC)cc1)C(=O)c1cc(S(=O)(=O)N2CCOCC2)ccc1N1CCCC1	PAX8 inh HTS 69
COc1ccc2c3c([nH]c2c1)[C@@H](CO)N(Cc1ccccc1)CC31CCN(S(=O)(=O)c2ccc(C)cc2)CC1	none (no result: TRPM1 prom inh, LMP1 NFkB inh, PAX8 inh HTS, Shn3 inh set2)
CCOc1ccc(-c2nnc(SCC(=O)Nc3ccc4c(c3)c3ccccc3n4CC)n2N)cc1	TRPM1 prom inh 78 (no result: LGR2 antag, EWS-Fli block)
Cc1ccc2nc(N(CCCN(C)C)C(=O)c3ccc(S(=O)(=O)N4CCc5ccccc5C4)cc3)sc2c1	TRPM1 prom inh 76 (no result: EWS-Fli block)
O=C(Nc1ccc(F)cc1)c1nn(-c2ccccc2)c(=O)cc1Cl	LGR2 antag 75
S=C(NCc1ccccc1)Nc1cccc2cnccc12	none (no result: EWS-Fli block)
COc1ccc([Si](C)(C)[C@H]2[C@H](CCn3cc(CCO)nn3)O[C@@]3(C(=O)N(Cc4ccc(N5C(=O)c6cccc7cccc5c67)cc4)c4ccccc43)[C@@H]2C)cc1	none (no result: TRPM1 prom inh, LMP1 NFkB inh, PAX8 inh HTS, Shn3 inh set2, LGR2 antag)
CCOc1ccc(-n2c(=S)sc3c(=O)[nH]c(SCC(=O)NCC4CCCO4)nc32)cc1 (configuration not stated)	PAX8 inh HTS 110
COc1ccc2cc3c(N)nn(C(=O)Cc4c[nH]c5ccccc45)c3nc2c1	TRPM1 prom inh 63, LMP1 NFkB inh 75, LGR2 antag 88
CO[C@@H](C(=O)N(C)C[C@@H]1OCc2ccccc2-c2c(n(C)c3ccccc23)C(=O)N([C@@H](C)CO)C[C@@H]1C)c1ccccc1	none (no result: TRPM1 prom inh, LMP1 NFkB inh, Shn3 inh set2)
C[C@@H]1CN([C@@H](C)CO)C(=O)Cc2cc(NC(=O)Nc3ccc(C(F)(F)F)cc3)ccc2O[C@H]1CN(C)C(=O)Nc1ccccc1	none (no result: TRPM1 prom inh, LMP1 NFkB inh, Shn3 inh set2)
C=CCN1C(=O)[C@]2(O[C@H](CCO)[C@@H]([Si](C)(C)c3ccc(OC)cc3)[C@@H]2C)c2cc(NC(=O)[C@H](C)O)ccc21	none (no result: TRPM1 prom inh, LMP1 NFkB inh, Shn3 inh set2, LGR2 antag)
COc1ccc(-n2nnnc2S(=O)(=O)CC(=O)N2CCCCC2)cc1	TRPM1 prom inh 74, LMP1 NFkB inh 61, Shn3 inh set2 92, LGR2 antag 99
COc1ccc2sc(N(CCCN(C)C)C(=O)c3ccc(S(=O)(=O)N4CCc5ccccc5C4)cc3)nc2c1	TRPM1 prom inh 85 (no result: PAX8 inh HTS)
CCCC#Cc1ccc([C@H]2[C@@H](CO)N3C(=O)CN(C(=O)c4ccccc4)C[C@H]23)cc1	none (no result: TRPM1 prom inh, LMP1 NFkB inh, PAX8 inh HTS, Shn3 inh set2, EWS-Fli block)
CCc1nnc(NC(=O)c2ccc(S(=O)(=O)N3CCOCC3)cc2)s1	LMP1 NFkB inh 78
O=C1C=CC2C3C(=O)N(c4ccccc4)C(=O)C3C1N2Cc1ccccc1 (configuration not stated)	TRPM1 prom inh 95.8, Shn3 inh set2 inconclusive, EWS-Fli block 59.8 (no result: LGR2 antag)
COc1ccccc1-c1ccc2c(c1)O[C@H](CN(C)S(=O)(=O)c1ccc(F)cc1)[C@@H](C)CN([C@@H](C)CO)S2(=O)=O	none (no result: TRPM1 prom inh, LMP1 NFkB inh, Shn3 inh set2)
CN1[C@@H]2c3ccc(-c4ccncc4)c(=O)n3C[C@H]1[C@H](CO)[C@H]2C(=O)NCCc1ccccc1	none (no result: TRPM1 prom inh, LMP1 NFkB inh, Shn3 inh set2)
